Where “and” joins values, the source holds several entries; their conditions need not be identical. Equal entries are not always repeated. Hit rate of the full screen: of about 5,500 compounds, about 2,000 (36%) were called active. Inconclusive results (about 18%) are left out. Cut-off read from the data, not from the text of the source: active = normalized growth mostly below about 0.91 (no sharp cut-off); inconclusive = no clear call, values can overlap the other calls; inactive = mostly above about 0.92. The list shows a part of the results.
Experiment: chemical genetic growth profiling, strain panel (AID 1159580);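 note: tested at 20 µM; growth read once vehicle control cultures reached saturation at 30 °C; 1 = growth at the plate median or of vehicle wells; lower values mean less growth of the strain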
Conditions: S. cerevisiae deletion strains, growth OD

Measured: normalized growth

CC(C)CCCC(C)[C@H]1CCC2C3CC=C4C[C@@H](O)CC[C@]4(C)C3CC[C@@]21C (some centres undefined)
inactive: locus YAL021C, strain ccr4, hits give low values 0.974 | locus YAL026C, strain drs2, hits give low values 0.96 | locus YAL030W, strain snc1, hits give low values 0.979 | locus YBL061C, strain skt5, hits give low values 0.99 | locus YBR009C, strain hhf1, hits give low values 0.986 | locus YBR021W, strain FUR4, hits give low values 1.01 | locus YBR023C, strain chs3, hits give low values 0.989 | locus YBR171W, strain sec66, hits give low values 0.987 | locus YBR229C, strain ROT2, hits give low values 1.01 | locus YBR231C, strain swc5, hits give low values 0.989 | locus YBR279W, strain paf1, hits give low values 0.951 | locus YCL011C, strain gbp2, hits give low values 0.972 | locus YCL016C, strain dcc1, hits give low values 0.994 | locus YCL029C, strain bik1, hits give low values 0.979 | locus YCL061C, strain MRC1, hits give low values 0.985 | locus YCL069W, strain vba3, hits give low values 0.964 | locus YCR088W, strain abp1, hits give low values 0.992 | locus YDL005C, strain med2, hits give low values 0.976 | locus YDL035C, strain GPR1, hits give low values 1.03 | locus YDL040C, strain nat1, hits give low values 0.986 | locus YDL074C, strain BRE1, hits give low values 1.03 | locus YDL101C, strain DUN1, hits give low values 1.01 | locus YDL134C, strain PPH21, hits give low values 1.03 | locus YDL185W, strain tfp1, hits give low values 0.994 | locus YDL192W, strain arf1, hits give low values 0.992 | locus YDR001C, strain nth1, hits give low values 0.981 | locus YDR069C, strain doa4, hits give low values 0.966 | locus YDR101C, strain arx1, hits give low values 0.962 | locus YDR137W, strain rgp1, hits give low values 0.916 | locus YDR159W, strain sac3, hits give low values 0.963 | locus YDR162C, strain NBP2, hits give low values 1 | locus YDR195W, strain ref2 0.957 | locus YDR297W, strain sur2, hits give low values 0.985 | locus YDR318W, strain mcm21, hits give low values 1.01 | locus YDR334W, strain swr1, hits give low values 0.964 | locus YDR335W, strain msn5, hits give low values 0.996 | locus YDR388W, hits give low values 0.988 | locus YDR392W, strain spt3, hits give low values 0.935 | locus YDR502C, strain sam2, hits give low values 0.974 | locus YEL003W, strain gim4, hits give low values 0.982 | locus YEL037C, strain rad23, hits give low values 0.953 | locus YEL061C, strain CIN8 (second series), hits give low values 0.965 | locus YEL061C, strain CIN8, hits give low values 1.01 | locus YER015W, strain faa2, hits give low values 0.995 | locus YER016W, strain bim1, hits give low values 0.987 | locus YER110C, hits give low values 0.991 | locus YER111C, strain swi4, hits give low values 0.985 | locus YER155C, strain BEM2 (second series), hits give low values 0.984 | locus YER155C, strain BEM2, hits give low values 1.01 | locus YER167W, strain BCK2, hits give low values 1 | locus YFR010W, strain ubp6, hits give low values 0.961 | locus YGL078C, strain dbp3, hits give low values 0.996 | locus YGL086W, strain mad1, hits give low values 0.991 | locus YGL167C, strain pmr1, hits give low values 0.99 | locus YGL173C, strain kem1, hits give low values 0.984 | locus YGL227W, strain vid30, hits give low values 0.99 | locus YGL240W, strain doc1, hits give low values 0.986 | locus YGL248W, strain PDE1, hits give low values 1.03 | locus YGL253W, strain hxk2, hits give low values 0.976 | locus YGR078C, strain PAC10, hits give low values 1.01 | locus YGR135W, strain pre9, hits give low values 1 | locus YGR252W, strain gcn5, hits give low values 0.978 | locus YHR013C, strain ard1, hits give low values 0.96 | locus YHR027C, strain rpn1, hits give low values 0.997 | locus YHR030C, strain SLT2, hits give low values 1.01 and 1.02 | locus YHR079C, strain IRE1 (second series), hits give low values 0.997 | locus YHR079C, strain IRE1, hits give low values 1.01 | locus YHR094C, strain hxt1, hits give low values 0.988 | locus YHR129C, strain ARP1, hits give low values 0.999 | locus YHR142W, strain chs7, hits give low values 0.956 | locus YHR200W, strain rpn10, hits give low values 0.995 | locus YIL066C, strain RNR3, hits give low values 1.01 | locus YIL073C, strain SPO22, hits give low values 1 | locus YIL125W, strain kgd1, hits give low values 0.99 | locus YIR030C, strain dcg1, hits give low values 0.987 | locus YJL092W, strain hpr5, hits give low values 0.992 | locus YJL095W, strain BCK1 (second series), hits give low values 0.987 | locus YJL095W, strain BCK1, hits give low values 1.04 and 1.01 | locus YJL115W, strain asf1, hits give low values 0.981 | locus YJL129C, strain trk1, hits give low values 0.968 | locus YJL134W, strain LCB3, hits give low values 1.01 | locus YJL154C, strain vps35, hits give low values 0.981 | locus YJL164C, strain tpk1, hits give low values 0.985 | locus YJL166W, strain qcr8, hits give low values 0.985 | locus YJL168C, strain set2, hits give low values 1 | locus YJL187C, strain SWE1 (second series), hits give low values 1.01 | locus YJL187C, strain SWE1, hits give low values 0.974 | locus YJR043C, strain POL32, hits give low values 1.01 | locus YJR066W, strain TOR1, hits give low values 0.987
